In PubChem BioAssay (NCI):
The panel holds about 79,000 compounds, 15% with a hit somewhere; the sample as a whole holds those more often. Active and inactive are the calls of the source. No stated cut-off is given here; in the data, active means growth inhibition above about 70%; inactive means the rest.

Experiments:
[1] = NCI Yeast Anticancer Drug Screen. Data for the wt1 strain (AID 149);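 further: 0% = growth of vehicle-treated wt1 cultures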; conditions: S. cerevisiae wt1 strain (SPY 50644) growth inhibition, stronger effect = higher value
Method in brief: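 Using yeast strain wt1, compound-induced growth inhibition was determined against vehicle-treated cultures.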

[2] = NCI Yeast Anticancer Drug Screen. Data for the rad50EPP+ strain (AID 151);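 further: 0% = growth of vehicle-treated control cultures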; conditions: S. cerevisiae rad50 mutant strain, stronger effect = higher value
Method in brief: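 Compounds were applied to the rad50EPP+ yeast strain, which bears a defined DNA repair alteration, and growth inhibition was determined relative to vehicle-treated cultures.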

[3] = NCI Yeast Anticancer Drug Screen. Data for the mgt1 strain (AID 153); conditions: S. cerevisiae mgt1 mutant growth inhibition, stronger effect = higher value
Method in brief: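 Strain: mgt1 yeast, one of a set carrying defined DNA damage repair or cell cycle control alterations. Compound-treated growth compared with vehicle.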

[4] = NCI Yeast Anticancer Drug Screen. Data for the rad50 strain (AID 155);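 further: 0% = growth of vehicle-only cultures of the same strain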; conditions: S. cerevisiae rad50 strain growth inhibition, stronger effect = higher value
Method in brief: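 Relative growth inhibition (compound vs vehicle) was measured in yeast with a defined repair-gene alteration.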

[5] = NCI Yeast Anticancer Drug Screen. Data for the mec2-1 strain (AID 157); conditions: S. cerevisiae mec2-1 strain, stronger effect = higher value
Method in brief: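 Strain: mec2-1 (DNA repair/cell cycle alteration). Compound exposure, then growth measured; inhibition expressed relative to vehicle.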

[6] = NCI Yeast Anticancer Drug Screen. Data for the rad14 strain (AID 159);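 further: 0% = growth of vehicle-treated control cultures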; conditions: S. cerevisiae rad14 strain growth inhibition, stronger effect = higher value
Method in brief: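 Screen for anticancer potential: a yeast strain altered in DNA damage repair is grown with compound, and reduced growth is quantified against vehicle controls.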

[7] = NCI Yeast Anticancer Drug Screen. Data for the sgs1 mgt1 strain (AID 161);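 further: 0% = growth of cultures given vehicle only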; conditions: S. cerevisiae sgs1 mgt1 strain, stronger effect = higher value
Method in brief: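 Test agents were incubated with a DNA-repair-mutant yeast strain. Growth was then read and compared against vehicle-treated controls.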

[8] = NCI Yeast Anticancer Drug Screen. Data for the CLN2oe strain (AID 163);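 further: 0% = growth of vehicle-only control cultures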; conditions: S. cerevisiae CLN2oe strain, stronger effect = higher value
Method in brief: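 Growth of a genetically modified yeast strain is measured after compound exposure and compared with cultures given vehicle alone.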

[9] = NCI Yeast Anticancer Drug Screen. Data for the cln2 rad14 strain (AID 165);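 further: 0% = growth equal to vehicle treated cultures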; conditions: S. cerevisiae cln2 rad14 strain, stronger effect = higher value
Method in brief: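 Compounds are applied to the cln2 rad14 yeast strain, and growth is then compared with that of vehicle-treated cultures to give inhibition.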

[10] = NCI Yeast Anticancer Drug Screen. Data for the bub3 strain (AID 167); conditions: S. cerevisiae bub3 mutant strain, stronger effect = higher value
Method in brief: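 Screening used yeast with an engineered genetic alteration affecting cell cycle control. Compound-exposed cultures were compared with vehicle cultures, and reduced growth was taken as inhibition.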

[11] = NCI Yeast Anticancer Drug Screen. Data for the wt2 strain (AID 169);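 further: 0% = growth of vehicle-treated yeast cultures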; conditions: S. cerevisiae wt2 strain growth inhibition, stronger effect = higher value
Method in brief: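 This strain belongs to a panel of yeast strains with defined genetic alterations in DNA damage repair or cell cycle control. Compounds are applied, and growth inhibition is measured against vehicle-treated cultures.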

[12] = NCI Yeast Anticancer Drug Screen. Data for the mlh1 strain (AID 171);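 further: 0% = growth of vehicle-treated control cultures of the same strain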; conditions: S. cerevisiae mlh1 strain growth inhibition, stronger effect = higher value
Method in brief: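 Growth of the mutant yeast strain after compound exposure, expressed as inhibition relative to vehicle-only controls.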

[13] = NCI Yeast Anticancer Drug Screen. Data for the sgs1 strain (AID 173);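 further: 0% = growth of vehicle-only control cultures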; conditions: S. cerevisiae sgs1 mutant, stronger effect = higher value
Method in brief: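 Growth of a yeast strain bearing a defined genetic alteration is measured after compound treatment. Inhibition is expressed relative to vehicle-only controls.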

[14] = NCI Yeast Anticancer Drug Screen. Data for the mlh1 rad18 strain (AID 175); conditions: S. cerevisiae mlh1 rad18 strain growth inhibition, stronger effect = higher value
Method in brief: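 Read-out is yeast growth inhibition, calculated against vehicle-only controls. The compound was applied to a strain engineered with DNA damage repair alterations.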

[15] = NCI Yeast Anticancer Drug Screen. Data for the rad18 strain (AID 177); conditions: S. cerevisiae rad18 mutant growth inhibition, stronger effect = higher value
Method in brief: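 Growth of the mutant yeast strain after compound exposure, normalised to vehicle-only cultures.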

[16] = at 5.0 µM (retest, dose inferred, filed as 0.5)
[17] = at 50.0 µM (retest, dose inferred, filed as 5.0)

Measured: growth inhibition

CCN1CCC(O)(c2ccc(Oc3ccc(C)cc3)cc2)C(C(=O)c2ccc(Oc3ccc(C)cc3)cc2)C1 (stereo not drawn)
inactive: [1]; at 1.2 µM -44% | [1]; at 3.7 µM -31% | [2]; at 1.2 µM -17% | [2]; at 3.7 µM 15% | [3]; at 1.2 µM -7% | [3]; at 3.7 µM 6% | [4]; at 1.2 µM -21% | [4]; at 3.7 µM -20% | [4]; [16] 18% | [5]; at 1.2 µM -9% | [5]; at 3.7 µM -1% | [5]; [16] 2% | [6]; at 1.2 µM -38% | [6]; at 3.7 µM -9% | [7]; [16] 16% | [7]; [17] -2% | [8]; at 1.2 µM 29% | [8]; at 3.7 µM 22% | [9]; [16] 18% | [9]; [17] 10% | [10]; at 1.2 µM 0% | [10]; at 3.7 µM 23% | [10]; [16] 14% | [10]; [17] 15% | [11]; at 1.2 µM -7% | [11]; at 3.7 µM -19% | [12]; at 1.2 µM -7% | [12]; at 3.7 µM -2% | [13]; at 1.2 µM -18% | [13]; at 3.7 µM -22% | [14]; [16] 21% | [15]; at 1.2 µM -20% | [15]; at 3.7 µM 5%
active: [1]; at 11.0 µM 97% | [1]; at 33.0 µM 96% | [1]; at 100.0 µM 94% | [2]; at 11.0 µM 96% | [2]; at 33.0 µM 94% | [2]; at 100.0 µM 93% | [3]; at 11.0 µM 98% | [3]; at 33.0 µM 96% | [3]; at 100.0 µM 95% | [4]; at 11.0 µM 97% | [4]; at 33.0 µM 95% | [4]; [17] 96% | [4]; at 50.0 µM 85.6% | [4]; at 100.0 µM 94% | [5]; at 11.0 µM 98% | [5]; at 33.0 µM 97% | [5]; [17] 97% | [5]; at 50.0 µM 92% | [5]; at 100.0 µM 94% | [6]; at 11.0 µM 96% | [6]; at 33.0 µM 95% | [6]; at 100.0 µM 92% | [7]; at 50.0 µM 88.8% | [8]; at 11.0 µM 98% | [8]; at 33.0 µM 96% | [8]; at 100.0 µM 91% | [9]; at 50.0 µM 88.2% | [10]; at 11.0 µM 97% | [10]; at 33.0 µM 96% | [10]; at 50.0 µM 89% | [10]; at 100.0 µM 95% | [11]; at 11.0 µM 97% | [11]; at 33.0 µM 96% | [11]; at 100.0 µM 86% | [12]; at 11.0 µM 98% | [12]; at 33.0 µM 97% | [12]; at 100.0 µM 95% | [13]; at 11.0 µM 97% | [13]; at 33.0 µM 96% | [13]; at 100.0 µM 93% | [14]; [17] 95% | [14]; at 50.0 µM 91% | [15]; at 11.0 µM 97% | [15]; at 33.0 µM 96% | [15]; at 100.0 µM 93%
